Records with an inconclusive call do not appear. Entries that show only a call come without a potency. The source made the active and inactive calls. Calls come from the whole dose curve; as a rule, active = well fitted cell-killing curve with a large enough effect; inconclusive = small, poorly fitted or top-dose-only effect, or effect the other way; inactive = flat fitted curve, though single readings scatter.
test system: PA-1; experiment: Primary qHTS to identify gynecologic anti-cancer compounds using libraries of approved drugs and bioactive compounds (AID 1345084); details: Gynecologic cancer cell panel viability, ATPlite luminescence, 48 h; series mostly up to 57.5 µM; note: nearly all actives have a fitted effect of over 55% in size
Outline: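 Measured: luminescence after ATPlite addition (15 min, RT). Exposure: 48 h, 37 C, 5% CO2.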

SMILES	Potency	activity change, negative = cytotoxicity
CCCCc1ccc(NS(=O)(=O)c2ccc(F)cc2)cc1	inactive	
CC[C@@H]1C[C@]1(NC(=O)[C@@H]1C[C@@H]2CN1C(=O)[C@H](C(C)(C)C)NC(=O)OCC(C)(C)CCCCc1cccc3c1CN(C3)C(=O)O2)C(=O)NS(=O)(=O)C1CC1	inactive	
COc1ccccc1OCCN1CC(COc2cccc3[nH]c4ccccc4c23)OCC1=O (centres undefined)	inactive	
CN(C)N(C)C(=O)[C@@]1(Cc2ccccc2)CCCN(C(=O)[C@@H](Cc2c[nH]c3ccccc23)NC(=O)C(C)(C)N)C1	inactive	
C[C@@H](NC(=O)c1ccc(C#Cc2cccc(F)c2)cn1)C(C)(C)O	inactive	
COc1cc2c(cc1O)C1(Cc3ccc4c(c3C1O)OCO4)[N+](C)([O-])CC2 (centres undefined)	inactive	
C/C=C(\C)C(=O)O[C@H]1C[C@](C)(O)[C@H]2CC=C(C)[C@H]2[C@@H]2OC(=O)[C@H](C)[C@H]21	inactive	
CCNC1(C(N)=O)CCN(c2ncnc3c2nc(-c2ccccc2Cl)n3-c2ccc(Cl)cc2)CC1	inactive	
COc1ccccc1N1CCN(CC[C@@](C)(C(=O)C2CCCCC2)c2ccccc2)CC1	inactive	
CC(C)(C)c1ccc(C(=O)Nc2cn3cc(-n4ccnc4)ccc3n2)cc1	inactive	
COc1cc(CN(CCN)C(=O)c2cccs2)ccc1OCc1ccccc1	inactive	
CCN(CCNC(=O)Nc1ccccc1Br)c1cccc(C)c1	inactive	
CCCCOc1ccc(S(=O)(=O)n2c(C)nc3ccccc32)cc1	inactive	
CCN(c1cc(-c2ccc(CN3CCOCC3)cc2)cc(C(=O)NCc2c(C)cc(C)[nH]c2=O)c1C)C1CCOCC1	inactive	
C=C1CC[C@@H](O)[C@]2(C)CC[C@H]3C(=C)C(=O)O[C@@H]3[C@@H]12	inactive	
CN[C@@H]1[C@H](O[C@H]2[C@H](O[C@@H]3[C@@H](O)[C@H](O)[C@@H](N=C(N)N)[C@H](O)[C@H]3N=C(N)N)O[C@@H](C)[C@]2(O)CO)O[C@@H](CO)[C@H](O)[C@H]1O	inactive	
Cc1cc(C)c(S(=O)(=O)n2cc(C)cc2C)c(C)c1	inactive	
Cc1cn2c(n1)Cc1ccc(Cl)cc1C(c1ccc(N)cc1)=N2	inactive	
COc1c(C(C)C)c(O)c(O)c2c1C(OC)[C@H]1OC(=O)[C@@]23CCCC(C)(C)[C@H]13 (some centres undefined)	inactive	
CC(=O)OC[C@]12[C@H](OC(C)=O)[C@H](OC(=O)c3ccccc3)[C@@H]3[C@@H](OC(C)=O)[C@]1(OC3(C)C)[C@H](C)C[C@H](OC(C)=O)[C@@H]2OC(=O)c1ccccc1	inactive	

SMILES	Potency	activity change, negative = cytotoxicity
C=C1CCN([C@H](C)[C@](O)(Cn2cncn2)c2ccc(F)cc2F)CC1	inactive	
COc1cccc(CN(C(=O)CC(C)(C)C)[C@H]2C[C@H](C(=O)N3CCNCC3)N(Cc3ccc4c(c3)OCO4)C2)c1	inactive	
CC(=O)OC1C(O)CC2(C)C(CCC3(C)C2CC=C2C4C5(CCC(CO[C@@H]6O[C@H](CO)[C@@H](O)[C@H](O)[C@H]6O)(OC5=O)C4(C)O)C(O)CC23C)C1(C)C (some centres undefined)	inactive	
COc1ccc(-c2cnc3c(-c4cccc5ncccc45)cnn3c2)cc1	inactive	
O=S(=O)(c1ccccc1)N(CC(F)(F)F)c1ccc(C(O)(C(F)(F)F)C(F)(F)F)cc1	inactive	
CC(C)C(C)C(O)C1CC23CC(=O)C4(O)C(=C2CCC3C1C)C=CC1(O)CC(O)CCC14C (centres undefined)	inactive	
CN(C)c1ccnc2sc3c(=O)n(N4CCCCCC4)cnc3c12	inactive	
CN1CCN(c2ccc(-c3cccc(CN4CCOCC4)c3)cc2NC(=O)c2c[nH]c(=O)cc2C(F)(F)F)CC1	inactive	
C[C@@H]1O[C@@H](O[C@H]2[C@@H](OC(=O)[C@]34CCC(C)(C)CC3C3=CCC5[C@@]6(C)C[C@H](O)[C@H](O[C@@H]7O[C@H](CO)[C@@H](O)[C@H](O)[C@H]7O[C@@H]7OC[C@@H](O)[C@H](O)[C@H]7O)[C@@](C)(C(=O)O)C6CC[C@@]5(C)[C@]3(C)CC4)OC[C@H](O)[C@@H]2O)[C@H](O)[C@H](O)[C@H]1O[C@@H]1OC[C@@H](O)[C@H](O)[C@H]1O (some centres undefined)		-26.7% [at 6.55 µM] (inactive)
CC1(C)CCCC2(C)C1C(OC(=O)/C=C/C=C/C=O)C=C1COC(=O)C12O (centres undefined)	inactive	
CC(=O)O[C@]1(C(C)=O)CC[C@H]2[C@@H]3CCC4=CC(=O)CCC4=C3[C@@H](c3ccc(N(C)C)cc3)C[C@@]21C	inactive	
O=C(NCCO)c1cccc(-c2cc(Nc3ccc(OC(F)(F)F)cc3)ncn2)c1	inactive	
CN1CCc2cc3c(cc2C(=O)Cc2cc4c(cc2C1)OCO4)OCO3	inactive	
C=C(C)C(=O)O[C@H]1/C(C=O)=C\CC/C(CO)=C/[C@H]2OC(=O)C(=C)[C@@H]2[C@@H]1OC	inactive	
O=C(CSc1nc2ccccc2c(=O)n1-c1ccccc1)Nc1ccc2c(c1)CCC2	inactive	
CC1=C2C[C@@]3(C)C(CCC[C@@H]3C)C(O)C2OC1=O (some centres undefined)	inactive	
C=C1/C(=C/C=C2\CCC[C@]3(C)[C@@H]([C@@H](C)OCCC(O)(CC)CC)CC[C@@H]23)C[C@@H](O)C[C@@H]1O	inactive	
CC(C)(C)C1CCN(C(=O)n2ncc(C(O)(c3ccccc3)c3ccccc3)n2)CC1	inactive	
CC(=O)C1=C(O)C=C2Oc3c(C(C)=O)c(O)c(C)c(O)c3[C@]2(C)C1=O	inactive	

— PubChem BioAssay (NCATS)
